Test results reported in publication PMC5540273 (PLoS ONE, 2017).

Assays:
Conditions in all cases: concentration: 1 μM, replicates: in singlicate; n = 1
PRKCQ = test system: PRKCQ
PRKD1 = test system: PRKD1
PRKD2 = test system: PRKD2
PRKD3 = test system: PRKD3
PRKG1 = test system: PRKG1
PRKG2 = test system: PRKG2
PRKR = test system: T1, PRKR
T1 construct: gene EIF2AK2

PRKX = test system: PRKX
PRP4 = test system: PRP4
PYK2 = test system: T2, PYK2
T2 construct: gene PTK2B
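Note: KINOMEscan kinase panel screen.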

Nc1ncnc2[nH]c(-c3ccccc3)nc12 [AH5015]
%Inh (PRKCQ): 0% | %Inh (PRKD1): 0% | %Inh (PRKD2): 0% | %Inh (PRKD3): 9% | %Inh (PRKG1): 6% | %Inh (PRKG2): 0% | %Inh (PRKR): 0% | %Inh (PRKX): 0% | %Inh (PRP4): 30% | %Inh (PYK2): 0%

CC1=C(C(=O)Nc2cc3cn[nH]c3cc2F)C(c2ccc(C(F)(F)F)cc2)CC(=O)N1 (stereo not drawn) [GSK429286]
%Inh (PRKCQ): 28% | %Inh (PRKD1): 22% | %Inh (PRKD2): 4% | %Inh (PRKD3): 0% | %Inh (PRKG1): 30% | %Inh (PRKG2): 0% | %Inh (PRKR): 0% | %Inh (PRKX): 87% | %Inh (PRP4): 7% | %Inh (PYK2): 10%

CS(=O)(=O)c1ccc(-c2c(-c3ncn[nH]3)sc(N3CCOCC3)c2C#N)cc1
%Inh (PRKCQ): 0% | %Inh (PRKD1): 19% | %Inh (PRKD2): 11% | %Inh (PRKD3): 14% | %Inh (PRKG1): 12% | %Inh (PRKG2): 6% | %Inh (PRKR): 0% | %Inh (PRKX): 32% | %Inh (PRP4): 0% | %Inh (PYK2): 0%

Cc1cc(NCC(c2ccccc2)c2ccccc2)nc(NCc2ccc(C(F)(F)F)cc2)n1 [GW497681]
%Inh (PRKCQ): 0% | %Inh (PRKD1): 0% | %Inh (PRKD2): 6% | %Inh (PRKD3): 0% | %Inh (PRKG1): 0% | %Inh (PRKG2): 0% | %Inh (PRKR): 0% | %Inh (PRKX): 6% | %Inh (PRP4): 29% | %Inh (PYK2): 6%

O=C(Nc1n[nH]c2nc(-c3nccs3)c(Br)cc12)C1CC1 [SB-742251]
%Inh (PRKCQ): 32% | %Inh (PRKD1): 0% | %Inh (PRKD2): 0% | %Inh (PRKD3): 0% | %Inh (PRKG1): 0% | %Inh (PRKG2): 0% | %Inh (PRKR): 0% | %Inh (PRKX): 0% | %Inh (PRP4): 51% | %Inh (PYK2): 0%

Cc1ccccc1-n1cnc2c(N)ncnc21 [SKF-97510]
%Inh (PRKCQ): 0% | %Inh (PRKD1): 0% | %Inh (PRKD2): 0% | %Inh (PRKD3): 4% | %Inh (PRKG1): 0% | %Inh (PRKG2): 0% | %Inh (PRKR): 0% | %Inh (PRKX): 0% | %Inh (PRP4): 0% | %Inh (PYK2): 0%

Cc1nnc(-c2ccc3occ(-c4ccc(S(C)=O)cc4)c3c2)[nH]1 (stereo not drawn)
%Inh (PRKCQ): 0% | %Inh (PRKD1): 0% | %Inh (PRKD2): 4% | %Inh (PRKD3): 0% | %Inh (PRKG1): 0% | %Inh (PRKG2): 0% | %Inh (PRKR): 0% | %Inh (PRKX): 51% | %Inh (PRP4): 10% | %Inh (PYK2): 26%

CN1C(=O)C(Nc2ccc(Cl)c(C(=O)O)c2)=C(c2ccc(Cl)cc2)C1=O [SB-404290]
%Inh (PRKCQ): 77% | %Inh (PRKD1): 0% | %Inh (PRKD2): 6% | %Inh (PRKD3): 0% | %Inh (PRKG1): 13% | %Inh (PRKG2): 0% | %Inh (PRKR): 0% | %Inh (PRKX): 0% | %Inh (PRP4): 0% | %Inh (PYK2): 5%

COc1ccc(C2=C(Nc3cccc(C(=O)O)c3)C(=O)NC2=O)cc1 [SB-390765]
%Inh (PRKCQ): 12% | %Inh (PRKD1): 0% | %Inh (PRKD2): 0% | %Inh (PRKD3): 0% | %Inh (PRKG1): 0% | %Inh (PRKG2): 0% | %Inh (PRKR): 11% | %Inh (PRKX): 0% | %Inh (PRP4): 0% | %Inh (PYK2): 17%

Fc1cccc(COc2nnc(-c3ccc4c(c3)CCO4)o2)c1
%Inh (PRKCQ): 22% | %Inh (PRKD1): 0% | %Inh (PRKD2): 1% | %Inh (PRKD3): 0% | %Inh (PRKG1): 0% | %Inh (PRKG2): 0% | %Inh (PRKR): 0% | %Inh (PRKX): 0% | %Inh (PRP4): 8% | %Inh (PYK2): 10%

COC(=O)c1c(-c2ccccc2)c2cc(OC)ccc2c(=O)n1Cc1ccccc1
%Inh (PRKCQ): 15% | %Inh (PRKD1): 0% | %Inh (PRKD2): 16% | %Inh (PRKD3): 0% | %Inh (PRKG1): 0% | %Inh (PRKG2): 2% | %Inh (PRKR): 4% | %Inh (PRKX): 4% | %Inh (PRP4): 7% | %Inh (PYK2): 6%

Cc1cccc(-c2nc(-c3ccc(S(C)(=O)=O)cc3)sc2-c2ccnc(NCCc3ccccc3)c2)c1
%Inh (PRKCQ): 26% | %Inh (PRKD1): 1% | %Inh (PRKD2): 0% | %Inh (PRKD3): 0% | %Inh (PRKG1): 20% | %Inh (PRKG2): 20% | %Inh (PRKR): 0% | %Inh (PRKX): 0% | %Inh (PRP4): 9% | %Inh (PYK2): 4%

COc1ccc(Nc2nccc(NCCNC(=O)Nc3ccccc3F)n2)cc1 [GSK1379901]
%Inh (PRKCQ): 0% | %Inh (PRKD1): 0% | %Inh (PRKD2): 83% | %Inh (PRKD3): 0% | %Inh (PRKG1): 8% | %Inh (PRKG2): 0% | %Inh (PRKR): 1% | %Inh (PRKX): 5% | %Inh (PRP4): 14% | %Inh (PYK2): 8%

Clc1cc(Cl)cc(Nc2ccnc(Nc3cc(Cl)cc(Cl)c3)n2)c1 [GSK175726]
%Inh (PRKCQ): 0% | %Inh (PRKD1): 0% | %Inh (PRKD2): 12% | %Inh (PRKD3): 0% | %Inh (PRKG1): 0% | %Inh (PRKG2): 12% | %Inh (PRKR): 14% | %Inh (PRKX): 10% | %Inh (PRP4): 6% | %Inh (PYK2): 19%

COc1cc2ncnc(Nc3ccc4nc(-c5ccccc5)[nH]c4c3)c2cc1OC.Cl [GW282450]
%Inh (PRKCQ): 11% | %Inh (PRKD1): 0% | %Inh (PRKD2): 5% | %Inh (PRKD3): 7% | %Inh (PRKG1): 0% | %Inh (PRKG2): 13% | %Inh (PRKR): 13% | %Inh (PRKX): 5% | %Inh (PRP4): 10% | %Inh (PYK2): 7%

Cc1ccc(-c2cc(-c3c[nH]nc3-c3ccccn3)ccn2)cc1 [GW684088]
%Inh (PRKCQ): 1% | %Inh (PRKD1): 68% | %Inh (PRKD2): 62% | %Inh (PRKD3): 69% | %Inh (PRKG1): 0% | %Inh (PRKG2): 16% | %Inh (PRKR): 24% | %Inh (PRKX): 21% | %Inh (PRP4): 27% | %Inh (PYK2): 16%

Cc1cccc(-c2cc(Nc3ccncc3)c3ccccc3n2)n1 [GSK223675]
%Inh (PRKCQ): 0% | %Inh (PRKD1): 91.1% | %Inh (PRKD2): 96% | %Inh (PRKD3): 100% | %Inh (PRKG1): 0% | %Inh (PRKG2): 0% | %Inh (PRKR): 0% | %Inh (PRKX): 16% | %Inh (PRP4): 19% | %Inh (PYK2): 14%

Fc1cc(Cl)ccc1Nc1ccnc2cc(-c3ccc(CN4CCCCC4)o3)ccc12 [GW560116]
%Inh (PRKCQ): 0% | %Inh (PRKD1): 0% | %Inh (PRKD2): 0% | %Inh (PRKD3): 0% | %Inh (PRKG1): 0% | %Inh (PRKG2): 0% | %Inh (PRKR): 0% | %Inh (PRKX): 0% | %Inh (PRP4): 21% | %Inh (PYK2): 0%
